Screening results as filed in PubChem BioAssay.
PREPL inhibitor: human PREPL enzyme inhibition. recombinant PREPL, fluorescence polarization activity-based probe. inhibition, % at 5.96 µM. hit rate 0.68% among 320,000; in the data active = inhibition above about 43%;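 also: 0% = enzyme with DMSO and 100% = wells lacking enzyme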
Target sequence (Q4J6C6 whole entry, looked up): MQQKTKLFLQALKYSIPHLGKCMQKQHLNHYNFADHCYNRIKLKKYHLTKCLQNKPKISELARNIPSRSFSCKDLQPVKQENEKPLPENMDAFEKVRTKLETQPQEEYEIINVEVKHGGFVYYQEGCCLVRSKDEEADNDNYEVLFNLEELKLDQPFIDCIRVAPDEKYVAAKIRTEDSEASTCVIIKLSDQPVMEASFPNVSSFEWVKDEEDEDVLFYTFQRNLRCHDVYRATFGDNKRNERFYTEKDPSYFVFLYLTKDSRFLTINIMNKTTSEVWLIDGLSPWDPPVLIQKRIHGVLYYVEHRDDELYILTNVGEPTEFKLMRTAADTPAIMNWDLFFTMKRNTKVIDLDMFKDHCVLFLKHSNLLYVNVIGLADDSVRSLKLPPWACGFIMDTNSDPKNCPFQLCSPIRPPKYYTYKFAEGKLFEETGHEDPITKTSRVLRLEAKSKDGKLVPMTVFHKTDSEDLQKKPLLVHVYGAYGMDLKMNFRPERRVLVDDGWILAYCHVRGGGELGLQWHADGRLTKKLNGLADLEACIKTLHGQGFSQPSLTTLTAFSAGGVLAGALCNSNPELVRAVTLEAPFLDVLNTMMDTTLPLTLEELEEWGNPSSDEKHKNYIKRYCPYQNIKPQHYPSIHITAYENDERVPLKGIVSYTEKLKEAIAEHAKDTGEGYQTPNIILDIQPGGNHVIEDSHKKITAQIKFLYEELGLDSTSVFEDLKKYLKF
PP1 counter: blocks human PP1-alpha phosphatase, a PP5 counter-screen. P62136. purified PP1alpha, OMFP fluorescence. inhibition, % at 6.7 µM. hit rate 0.9% among 320,000. AID 2235;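 active = inhibition above the mean inhibition of all tested compounds plus 3 SD, computed separately for each screening campaign, cut at about 15% in these data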
TMEM16A inh: blocks the mouse calcium-activated chloride channel TMEM16A; AID 588511; normalized B-score (activity score, 25-100; higher = stronger inhibition) at 10 µM; hit rate 1.2% among 310,000; HEK293 TMEM16A/YFP iodide influx fluorescence, ionomycin; Q8BHY3;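 active = ratio plate-corrected score three or more library SD toward inhibition, starting fluorescence score within five deviations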;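 also: score derived from kinetic fluorescence span divided by baseline fluorescence per well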
PP5 inh: PP5 (human) phosphatase inhibition | purified PP5c, OMFP substrate fluorescence | inhibition, % at 6.7 µM | hit rate 0.18% among 320,000 | AID 1987;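 active = inhibition above the campaign's mean inhibition across all tested compounds plus 3 SD, cut at about 9.5% in these data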;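 also: 0% = DMSO only and 100% = 100 µM cantharidin control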
TMEM16A act: mouse TMEM16A channel activation, primary screen. Q8BHY3. HEK293 TMEM16A/YFP-H148Q/I152L, iodide quench fluorescence; stronger effect = lower value. B-score at 10 µM. hit rate 0.3% among 340,000;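 active = fluorescence-ratio B-score plate-corrected deviation score at least 3 library SD below zero, with starting fluorescence score within 5 deviations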;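 also: channel opened by trigger with iodide after compound preincubation; score built on the fluorescence ratio of max minus min over baseline; more negative score means more quench and so TMEM16A activation or potentiation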
DNA FID counter: counter-screen for HCV NS3 helicase inhibitors: DNA intercalator displacement; DNA fluorescent intercalator displacement, fluorescence; inhibition, % at 7.9 µM; hit rate 0.17% among 290,000; in the data active = inhibition above about 37%;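 also: 0% = vehicle and 100% = reference compound; higher means more ethidium bromide displaced from hairpin DNA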
* = called active by the depositor; i = inactive; / = no result shown. Compounds with a hit are over-represented: about 2.7% of the library has one in this group of screens.

SMILES | PREPL inhibitor | PP1 counter | TMEM16A inh | PP5 inh | TMEM16A act | DNA FID counter
c1nc2n(n1)C1=C(CCCC1)C1(CCCCC1)N2 | 3.2 | -7.2 | i | -1.1 | -4.83* | -2.7
CCOC(=O)c1c(Nc2ccc(Cl)cc2)sc(/C=C2\C=Nc3ccccc32)c1O | 15.3 | 2.2 | i | 2.9 | i | 0.6
Cc1ccc(C(=O)NC(C)c2nnc(SCC(=O)NC3CCCC3)n2C)cc1 (stereo unspecified) | / | / | i | / | i | -10.7
Cc1ccc2nc(C3CCN(CC(=O)Nc4ccc5c(c4)OCCO5)CC3)[nH]c2c1 | -2.1 | -1.0 | i | 0.3 | i | 25.6
COc1cccc(NC(=O)c2ccc(NCCCN3CCC(C)CC3)c([N+](=O)[O-])c2)c1 | -10.8 | -2.1 | i | -0.3 | i | 26.2
CC1(C)Cc2c(sc(NC(=O)c3ccc(C(=O)c4ccccc4)cc3)c2C(N)=O)C(C)(C)N1 | 10.2 | 5.9 | i | 3.7 | i | 36.8*
CC(C)OCCCNC(=O)c1ccccc1NC(=O)C1=CSCCO1 | -1.1 | -3.0 | i | 2.5 | i | -28.1
O=c1[nH]c(CNCc2cccnc2)nc2ccccc12 | 1.0 | -4.2 | i | -1.4 | i | -5.5
O=C(NCc1ccco1)C1CCN(C(=O)c2cc3sccc3n2Cc2ccc(Cl)cc2)CC1 | 25.1 | 9.3 | 100* | 5.8 | i | -42.8
CCCCn1c(=N)n(CC(O)COc2ccc(C)cc2)c2ccccc21 (stereo unspecified) | -21.3 | 1.6 | i | 0.2 | i | 41.4*
Cc1ccc(SCc2c(C#N)c3ccccc3n2C)cc1 | 16.0 | 2.8 | 25* | 3.7 | i | -5.4
NS(=O)(=O)c1ccc(N=C2C(=O)Nc3ccccc32)cc1 | 0.7 | 15.9* | i | -0.5 | i | -1.8
Cc1ccc(C(=O)c2c[nH]c(C(=O)NCCCN3CCOCC3)c2)cc1 | 1.6 | 3.7 | i | -3.5 | i | -0.8
Cc1ccc(S(=O)(=O)N2[C@@H](c3ccccc3)C(C(=O)O)=CC[C@H]2c2ccc(Cl)cc2)cc1 | -6.0 | 9.2 | i | -2.0 | i | /
Cc1cc(NC(=O)c2ccc3[nH]c(C)c(C)c3c2)ccn1 | / | / | i | / | i | 37.4*
CCN1C/C(=N\S(=O)(=O)/N=C2\CN(CC)C(=O)N2CC)N(CC)C1=O | -1.7 | -0.2 | i | -1.8 | -8.15* | -12.0
CC1=Nc2ccccc2/C1=C/c1sc(=O)n(CC(=O)N2CCCC2)c1O | 5.2 | 5.0 | i | 3.0 | i | -6.3
CCCC(C)c1nnc(NC(=O)COc2ccc3c(c2)OCO3)s1 (stereo unspecified) | 7.5 | 16.5* | i | -6.5 | i | -22.8
COc1cccc(C2CC(c3ccc(Cl)cc3)n3nc(N)nc3N2)c1 (stereo unspecified) | 41.3 | 1.5 | i | 2.9 | i | -23.0
COc1ccccc1C1=NOC(Cn2c(NCCCO)nc3c2c(=O)n(C)c(=O)n3C)C1 (stereo unspecified) | 15.5 | -4.2 | i | 1.6 | i | -9.4
Cc1ccc(C)c(CN2C(=O)C3CCCN3c3ccc(C#N)cc32)c1 (stereo unspecified) | -2.2 | 5.5 | i | 2.6 | i | -8.9
Cc1ccc2nc3c(cc(C(=O)NCCN4CCOCC4)c(=N)n3CCCN3CCOCC3)c(=O)n2c1 | 17.4 | 3.8 | i | 1.8 | i | 78.9*
O=C(CCCn1nnnc1CN1CCOCC1)N1CCC(c2ccccc2Cl)C1 (stereo unspecified) | 23.9 | -5.2 | i | -8.6 | i | -40.3
CC[C@@]1(C(=O)OC)N[C@H](CN(C)S(=O)(=O)c2ccc(OC)cc2)[C@@H]2C(=O)N(C)C(=O)[C@@H]21 | 15.3 | / | / | / | i | /
CC(=O)c1ccc(N2CCN(C(=O)C3CCCN3S(=O)(=O)c3cccc4nsnc34)CC2)cc1 (stereo unspecified) | 6.5 | -0.9 | i | -1.2 | i | -37.1
SMILES | PREPL inhibitor | PP1 counter | TMEM16A inh | PP5 inh | TMEM16A act | DNA FID counter
COc1ccc(CCNC(=O)COC(=O)C2CC2C)cc1OC (stereo unspecified) | -4.7 | -2.8 | / | -0.8 | -41.7* | /
COc1ccccc1C(=O)NCCC(=O)NCC1CCCCC1 | 17.6 | / | / | / | i | /
O=C(O)c1cn(Cc2ccccc2)c2ccc(Cl)cc2c1=O | -0.5 | 17.4* | i | 0.6 | i | /
CCOC(=O)c1ccn(CSc2c(F)c(F)cc(F)c2F)n1 | -16.1 | -0.8 | / | 1.3 | i | /
O=c1[nH]c(-[n+]2ccc3ccccc3c2)c(/C=N/N=C(\[O-])c2ccccc2)s1 | 14.1 | -0.3 | i | 0.8 | -11.5* | -18.1
O=C(/C=C/c1cccc(C(F)(F)F)c1)Nc1cccc(C(F)(F)F)c1 | -2.1 | 4.4 | 100* | 6.3 | -7.2* | 2.4
